{
  "source": "PubChem BioAssay AID1256",
  "about": "(The Scripps Research Institute Molecular Screening Center, 2008)",
  "note": "The other results are listed elsewhere or left out. Values without a mark were called inactive. The source made the active and inactive calls. Rule as the data show it: active = inhibition above about 20%; inactive = the rest.",
  "data": [
    {"biological_target": "Neuropeptide Y receptor type 1 (Homo sapiens) (UniProt P25929)", "sequence (P25929 whole entry, looked up)": "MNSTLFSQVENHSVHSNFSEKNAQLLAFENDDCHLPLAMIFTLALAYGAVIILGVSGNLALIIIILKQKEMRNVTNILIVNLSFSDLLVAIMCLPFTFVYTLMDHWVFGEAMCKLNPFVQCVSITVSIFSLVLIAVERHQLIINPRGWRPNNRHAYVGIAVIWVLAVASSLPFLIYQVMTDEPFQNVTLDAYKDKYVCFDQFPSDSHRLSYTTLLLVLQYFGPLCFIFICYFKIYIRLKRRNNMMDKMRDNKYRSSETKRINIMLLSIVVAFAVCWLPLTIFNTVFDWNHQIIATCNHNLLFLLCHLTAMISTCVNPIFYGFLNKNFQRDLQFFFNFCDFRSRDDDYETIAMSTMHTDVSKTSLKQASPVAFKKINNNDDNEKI", "assay": "blockade of human NPY-Y1 in cells – counter-screen for NPY-Y2 antagonist project (AID 1256);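 also: cells challenged with NPY then isoproterenol with cAMP sensed through a CNG channel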", "conditions": "cell-based NPY-Y1 antagonism counterscreen; at 3.6 µM; hits give high values", "values": [
      {"smiles": "COC(=O)c1ccc(CSc2nc3cc(Cl)ccc3o2)cc1", "inhibition": "11.2%"},
      {"smiles": "COc1ccc(NC(=O)/C(Cl)=C(/Cl)S(=O)Cc2ccc(C)cc2)cn1", "note": "(centres undefined)", "inhibition": "42.1% (active)"},
      {"smiles": "Cc1ccc(CCC(=O)Nc2ncc(Cc3cc(Cl)ccc3Cl)s2)o1", "inhibition": "18.8%"},
      {"smiles": "c1ccc(-c2cc3c(NCC4COc5ccccc5O4)ncnc3s2)cc1", "note": "(centres undefined)", "inhibition": "19.3%"},
      {"smiles": "N#Cc1ccc(C(c2nnnn2CCc2ccccc2)N2CCCCCC2)cc1", "note": "(centres undefined)", "inhibition": "7.96%"},
      {"smiles": "O=S(=O)(Cc1cc(Sc2ccccc2)nc(-c2ccccc2)n1)c1ccccc1", "inhibition": "11.8%"},
      {"smiles": "O=C(Oc1ccccc1)Oc1ccc2c(c1)oc(=O)c1ccccc12", "inhibition": "3.68%"},
      {"smiles": "Cc1ccccc1N1CCN(CCCOc2ccc3c(C)cc(=O)oc3c2)CC1", "inhibition": "19.3%"},
      {"smiles": "Cc1ccc(NC(=O)CN2CCC3(O)CCCCC3C2c2ccc3c(c2)OCO3)c(C)c1", "note": "(centres undefined)", "inhibition": "5.96%"},
      {"smiles": "CC12CN(Cc3ccccc3)CC(C)(CN(Cc3ccccc3)C1)C2=NO", "inhibition": "13.2%"},
      {"smiles": "COc1cccc(-c2ccc(C#N)c(SCC(=O)NCCc3ccc(Cl)cc3)n2)c1", "inhibition": "9.97%"},
      {"smiles": "CCCc1nc(SCC(=O)Nc2ccccc2OC)c2c(=O)n(C)c(=O)n(C)c2n1", "inhibition": "20.6% (active)"},
      {"smiles": "COc1ccc(-c2noc(COc3ccc(Cl)c(C)c3)n2)cc1", "inhibition": "13.3%"},
      {"smiles": "CCOc1ccc(S(=O)(=O)N/N=C(\\C)c2ccc(Cl)c(Cl)c2Cl)cc1", "inhibition": "17.7%"},
      {"smiles": "CCOC(=O)C(C)Sc1nc2ccccc2c(=O)n1CC1CCCCC1", "note": "(centres undefined)", "inhibition": "7.75%"},
      {"smiles": "O=C(CC(O)(C(F)(F)F)C(F)(F)F)Nc1ccc(Cl)c(Cl)c1", "inhibition": "20.5% (active)"},
      {"smiles": "COc1ccc(/C=C/C(=O)NC(=S)NN2CCCCC2c2cccnc2)cc1", "note": "(centres undefined)", "inhibition": "29.1% (active)"},
      {"smiles": "C=CCNCCCCOc1ccccc1", "inhibition": "-1.26%"},
      {"smiles": "CCOc1ccc(C(O)Cn2c(=N)n(CCN3CCCCC3)c3ccccc32)cc1", "note": "(centres undefined)", "inhibition": "13.1%"},
      {"smiles": "CCCCCNC(=O)Cc1ccc(OC)cc1", "inhibition": "1.16%"},
      {"smiles": "CN(C)Cc1ccc(F)cc1Sc1cc(Cl)ccc1Cl", "inhibition": "11.3%"},
      {"smiles": "Cc1cccc(OCC(O)Cn2c(=N)n(CCN3CCOCC3)c3ccccc32)c1", "note": "(centres undefined)", "inhibition": "4.2%"},
      {"smiles": "Cc1ccc(S(=O)(=O)N(Cc2ccc(Cl)cc2)c2ccccc2C(=O)NCc2cccnc2)cc1", "inhibition": "28.4% (active)"},
      {"smiles": "O=C1CC(c2cccc(Cl)c2)CC(O)=C1C=Nc1ccccc1", "note": "(centres undefined)", "inhibition": "17.3%"},
      {"smiles": "N#Cc1ccc(N2Cc3ccccc3/C2=N/C(=O)Nc2ccc(Cl)cc2)cc1", "inhibition": "100% (active)"},
      {"smiles": "Cc1cc(C(=O)OCC(=O)N2c3ccccc3NC(=O)C2(C)C)c(C)n1-c1ccccc1", "inhibition": "5.21%"},
      {"smiles": "Cc1ccccc1OC(=O)Cn1c(C(F)(F)F)nc2ccccc21", "inhibition": "7.05%"},
      {"smiles": "O=C(Nc1nnc(SCc2c(Cl)cccc2Cl)s1)C1CCCO1", "note": "(centres undefined)", "inhibition": "12.1%"},
      {"smiles": "COc1ccc(/C(N)=N/OC(=O)CCCc2ccccc2)cc1", "inhibition": "6.54%"},
      {"smiles": "COc1ccc(-c2nc3ccccc3n2CCC(C)C)cc1OC", "inhibition": "8.19%"},
      {"smiles": "N=c1n(Cc2ccc(Cl)cc2)c2ccccc2n1CC(O)c1ccco1", "note": "(centres undefined)", "inhibition": "13.8%"},
      {"smiles": "Cc1ccc(C2=NN(C)c3nc4ccccc4n3C2)cc1", "inhibition": "8.4%"},
      {"smiles": "Cc1cc(C)nc(-n2ncc3c2CC(c2ccc(C(C)C)cc2)CC3=O)n1", "note": "(centres undefined)", "inhibition": "20.4% (active)"},
      {"smiles": "CCCCC(O)(CCCC)C(=O)NN(C(=O)CCl)c1ccccc1", "inhibition": "7.18%"}
    ]}
  ]
}
